Here are results for 93 molecules from PubChem BioAssay AID1851 (National Center for Advancing Translational Sciences (NCATS), 2009).

Each structure is given as a SMILES string. Out of some 16,000 compounds screened, about 5,100 (32%) were called active. Roughly 25% stayed inconclusive and do not appear here. The list shows a part of the results. Values without a mark were called inactive. Calls follow the shape of the dose curve; as a rule, active = well fitted curve in the direction sought with a large enough effect; inconclusive = small, poorly fitted or top-dose-only effect, or effect the other way; inactive = no such curve, though single readings can be large or run the other way.
% is scaled to controls: 0 for no effect and ±100 for the full control effect.

Chain of Cytochrome P450 3A4 (Homo sapiens) (P08684 whole entry, looked up): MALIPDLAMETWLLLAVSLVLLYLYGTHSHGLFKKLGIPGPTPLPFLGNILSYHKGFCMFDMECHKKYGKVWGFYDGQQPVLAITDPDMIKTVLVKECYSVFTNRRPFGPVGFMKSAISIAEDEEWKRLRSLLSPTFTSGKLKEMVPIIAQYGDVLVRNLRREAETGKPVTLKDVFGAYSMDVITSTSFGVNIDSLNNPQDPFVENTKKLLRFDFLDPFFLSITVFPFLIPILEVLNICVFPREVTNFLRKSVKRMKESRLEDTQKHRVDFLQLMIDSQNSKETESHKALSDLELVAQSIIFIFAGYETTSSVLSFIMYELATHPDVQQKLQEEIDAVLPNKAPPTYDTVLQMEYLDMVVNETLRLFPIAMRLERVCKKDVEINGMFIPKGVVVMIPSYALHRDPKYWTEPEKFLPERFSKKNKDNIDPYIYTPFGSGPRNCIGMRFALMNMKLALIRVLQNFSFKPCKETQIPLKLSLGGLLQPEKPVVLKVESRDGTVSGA

This assay has as its target Cytochrome P450 3A4 (Homo sapiens) (UniProt P08684). The assay can be described thus: Cytochrome panel assay with activity outcomes. The following applies: recombinant CYP, pro-luciferin dealkylation, luminescence, p450-cyp3a4; series mostly up to 57.1 µM.
For the molecule `O=c1oc2c(CN3CCOCC3)c(O)ccc2c2ccccc12`, the activity, negative = inhibition was -4.65% [at 2.29 µM].

By AC50 is commonly meant the concentration giving half of the maximal activity seen. Consider `CC(C)c1ccc(-c2nnn(CCC(=O)O)n2)cc1`, for which the AC50 entry was “inactive”.

For `C[C@@]12CCC(=O)C=C1CC[C@@H]1[C@@H]2[C@H](O)C[C@]2(C)[C@@H]1CC[C@]2(O)C(=O)CO`, the AC50 result is “inactive”.

On to `COCCn1c(=O)c(-c2cc(F)cc(F)c2)nc2cnc(Oc3ccc(OC)cc3)nc21`, for which the concentration at half-maximal activity (AC50) is 3.16 µM (active).

In the case of `OC[C@@H]1NC[C@@H](O)[C@@H](O)[C@H]1O`, the AC50 result is “inactive”.

As to `C[C@@]12C[C@H](O)[C@@H]3[C@H](CCC4=CC(=O)CC[C@]43C)[C@H]1CC[C@@H]2c1csc(N)n1`, the AC50 was 2.51 µM (active).

Turning to `CC(C)C[C@H](NC(=O)[C@@H](O)[C@@H](N)Cc1ccccc1)C(=O)O`, the AC50 entry is “inactive”.

As for `COC(=O)C(NC(=O)c1ccc(F)cc1)(Nc1ncc(S(=O)(=O)c2ccc([N+](=O)[O-])cc2)s1)C(F)(F)F` (stereo not drawn), the AC50 is 5.01 µM (active).

As for `COc1ccccc1CNc1ccnc(-c2ccoc2)n1`, the half-maximal activity concentration (AC50) was 2.51 µM (active).

With `c1cc(CSSCc2ccncc2)ccn1`, the AC50 was 2.51 µM (active).

As to `Cc1ccc(S(=O)(=O)NCCn2c(C)cc3ccccc32)cc1`, the concentration at half-maximal activity (AC50) is 5.01 µM (active).

Turning to `O=C(CCN1C(=O)c2cccc3cccc(c23)C1=O)N1CCN(Cc2ccc3c(c2)OCO3)CC1`, the AC50 was 1 µM (active).

For `CC(Sc1nc(-c2ccccc2)cc(C(F)(F)F)n1)C(=O)N1CCCCC1` (stereo not drawn), the AC50 was 7.08 µM (active).

For `C[C@H]1C[C@H]2[C@H]3CCC4=CC(=O)C=C[C@@]4(C)[C@]3(F)[C@H](O)C[C@]2(C)[C@@]1(O)C(=O)COP(=O)(O)O`, the activity, negative = inhibition was 7.91% [at 11.4 µM].

`COC(=O)c1[nH]c2ccc(Br)cc2c1NC(=O)CN1CCN(C2CCCCC2)CC1`: the AC50 is 14.1 µM (active).

Regarding `CCOC(=O)C1CN(S(=O)(=O)c2cccc(C(F)(F)F)c2)c2cc(CC(=O)OC)ccc2O1` (stereo not drawn), the AC50 is 5.01 µM (active).

On to `CC(C)(C)C(=O)[C@H]1[C@H](c2ccccc2)[C@@]2(N=C(c3ccccc3)OC2=O)C2c3ccccc3C=NN21` (stereo partly drawn), for which the activity, negative = inhibition is -20.3% [at 2.29 µM].

As to `CC(=O)N(CC(=O)O)c1ccccc1C(=O)O`, the AC50 result is “inactive”.

As for `CCC1(C)Cc2c(sc3nnn(CC(=O)Nc4ccc(C)cc4)c(=O)c23)CO1` (stereo not drawn), the AC50 is 14.1 µM (active).

On to `O=C(CCCCCn1c(=O)[nH]c2ccsc2c1=O)NCc1ccc2c(c1)OCO2`, for which the AC50 was 0.631 µM (active).

`OC[C@H]1O[C@H](n2cnc3c(NC4CCCC4)nc(Cl)nc32)[C@@H](O)[C@@H]1O`: the AC50 result was “inactive”.

Consider `O=C(Oc1ccccc1)N1CCC[C@@]2(CCN(c3ccccn3)C2)C1`, for which the AC50 is 10 µM (active).

On to `Nc1c2c(nc3ccccc13)CCC[C@H]2O`, for which the AC50 result is “inactive”.

Consider `O=C1CCC(c2ccccc2)=NN1c1nc2ccccc2s1`, for which the activity, negative = inhibition was -23.1% [at 11.4 µM].

For the molecule `CC(NC(=O)CCSc1nc(-c2ccco2)cc(C(F)(F)F)n1)c1ccccc1` (stereo not drawn), the AC50 is 20 µM (active).

In the case of `Cc1cnc(CNc2ccnc(-c3ccccc3C(F)(F)F)n2)cn1`, the AC50 result was “inactive”.

As for `O=C(c1cccc(F)c1)N1CCC[C@@]2(CCN(Cc3ccncc3)C2)C1`, the AC50 is 3.16 µM (active).

On to `Cc1cnc(CNc2ncnc3ccc(-c4ccccc4C(F)(F)F)cc23)cn1`, for which the AC50 is 2 µM (active).

As to `Cc1nnc(NC(=O)CCC(=O)NCc2cccs2)s1`, the AC50 result was “inactive”.

On to `CCCCCCCCCn1cc(C(C)=O)c(=O)[nH]c1=O`, for which the activity, negative = inhibition was -7.53% [at 2.29 µM].

Consider `COc1ccc(CNn2c(C)nc3ccccc3c2=O)cc1`, for which the AC50 is 3.98 µM (active).

For `CN=C(N)/N=C(\N)Nc1cc2ccccc2c2ccccc12`, the activity, negative = inhibition is -14.5% [at 11.4 µM].

Take `Cc1cc(NC(=O)Nc2ccc(F)cc2)no1`: the AC50 entry was “inactive”.

As to `CCC/C=C(\CCC)C(NS(=O)(=O)CC12CCC(CC1=O)C2(C)C)c1ccc(C(=O)OC)cc1` (stereo not drawn), the AC50 was 3.98 µM (active).

`N#Cc1c(NC(=O)CCN2C(=O)c3ccccc3C2=O)oc(-c2ccccc2)c1-c1ccccc1`: the AC50 is 3.98 µM (active).

Consider `Cc1cc(NC(=O)COc2ccc(Cl)cc2Cl)n(-c2ccccc2)n1`, for which the activity, negative = inhibition is -28.2% [at 11.4 µM].

As for `O=C(O)CCCc1ccc2ccc3ccccc3c2c1`, the activity, negative = inhibition was -10% [at 11.4 µM].

On to `Cc1ccccc1C(=O)NNC(=O)c1ccoc1C`, for which the AC50 entry was “inactive”.

With `O=C(c1cnccn1)N1CCC[C@@]2(CCN(c3ccccn3)C2)C1`, the AC50 was 10 µM (active).

As for `CCC(CC)C(=O)NCCN1CCN(C(=O)C(CC)CC)CC1`, the activity, negative = inhibition was 2.98% [at 2.29 µM].

For the molecule `O=c1oc2cc(Oc3c([N+](=O)[O-])cc(C(F)(F)F)cc3[N+](=O)[O-])ccc2c2c1CCCC2`, the AC50 is 14.1 µM (active).

Take `Cc1ccc(OCC(=O)Nc2ccc(Cl)cc2)c(-n2nc3ccccc3n2)c1`: the activity, negative = inhibition is -10.5% [at 2.29 µM].

Consider `O=C(O)Cc1ccc(O)c(O)c1`, for which the AC50 entry is “inactive”.

On to `COc1ccccc1NS(=O)(=O)c1cccc(C(=O)OCC(=O)Nc2cc(C)on2)c1`, for which the AC50 is 7.08 µM (active).

As to `CC(C)N1CCC(=NNC(=O)c2ccc(Br)o2)CC1`, the AC50 was 15.8 µM (active).

For `CCOC(=O)c1sc(NC(=O)CSc2nc(C)cc(C)c2C#N)c(C#N)c1C`, the activity, negative = inhibition is -17.1% [at 2.29 µM].

Take `Cc1ccc(C(=O)c2ccc(CC(=O)O)n2C)cc1`: the activity, negative = inhibition was -2.84% [at 25.6 µM].

Regarding `c1ccc(CSc2nnc([C@@H]3CCCN3)o2)cc1`, the activity, negative = inhibition is -4.35% [at 11.4 µM].

With `O=C(/C=C/c1ccccc1)N1CCN(Cc2nc3ccccc3c(=O)[nH]2)CC1`, the AC50 entry was “inactive”.

For the molecule `CCc1ncc(CO)n1Cc1cccc2ccccc12`, the activity, negative = inhibition is -11.4% [at 11.4 µM].

On to `NS(=O)(=O)c1cc2c(cc1Cl)N[C@@H](CC1CCCC1)NS2(=O)=O`, for which the AC50 entry is “inactive”.

As to `Cc1sc2nc(SCC(=O)C(C)(C)C)n(Cc3ccco3)c(=O)c2c1C`, the concentration at half-maximal activity (AC50) is 11.2 µM (active).

Turning to `O=C(O)c1nn(-c2ccccc2-c2n[nH]c(=O)[nH]c2=O)c(=O)[nH]c1=O`, the activity, negative = inhibition was -2.84% [at 11.4 µM].

Consider `O=C1COc2ccc(OCc3ccc(F)cc3)cc21`, for which the AC50 result is “inactive”.

For the molecule `CCOc1ccc(C(=O)O)cc1OC`, the AC50 entry was “inactive”.

On to `CCN(CCO)C[C@H]1CCC[C@H]2CCCC[C@@H]21`, for which the activity, negative = inhibition is -20% [at 11.4 µM].

For the molecule `Cc1cc(C2(c3cc(C)c(O)c(C(=O)O)c3)OS(=O)(=O)c3ccccc32)cc(C(=O)O)c1O`, the activity, negative = inhibition was 5.57% [at 11.4 µM].

Take `Cc1ccccc1S(=O)(=O)O[C@@H]1NS(=O)(=O)c2ccccc21`: the activity, negative = inhibition is -3.69% [at 11.4 µM].

Take `O=C(CSc1ccc(Cl)cc1)Nc1cccc(-c2nc3ncccc3o2)c1`: the AC50 is 12.6 µM (active).

As to `O=C(c1csnn1)N1CCC2(CCCN(c3ccccc3)C2)CC1`, the AC50 is 12.6 µM (active).

As to `CC(C)=CCC/C(C)=C/CO/N=C1/C[C@@H](O)[C@@H](O)[C@@H]2[C@@H]3C(=O)N(Cc4ccccc4)C(=O)[C@H]3CC[C@@H]12`, the activity, negative = inhibition was -7.78% [at 11.4 µM].

In the case of `CCCCN(Cc1ccccc1)C(=O)c1cnc2n(c1=O)CCS2`, the AC50 result is “inactive”.

With `CC(=O)NCCNc1ncnc2ccc(-c3ccc(C(=O)N(C)C)cc3)cc12`, the AC50 entry was “inactive”.

With `CCOC(=O)Cn1c(CN(Cc2ccccc2)Cc2ccccc2)nc2c1c(=O)[nH]c(=O)n2C`, the AC50 was 25.1 µM (active).

For `CCOC(=O)c1c(NC(=O)CSc2nnnn2C)sc(C)c1C`, the AC50 is 14.1 µM (active).

For `Fc1ccc(Nc2nc(-c3ccoc3)nc3ccccc23)cc1`, the AC50 is 3.98 µM (active).

As for `Cc1ccc(Cn2cnc3c(nnn3Cc3ccc(Cl)cc3)c2=O)cc1`, the AC50 is 3.16 µM (active).

As to `COc1ccc(CCN2CC34C=CC(O3)C(C(=O)NCc3ccccc3)C4C2=O)cc1OC` (stereo not drawn), the concentration at half-maximal activity (AC50) was 2.82 µM (active).

With `CN(C)S(=O)(=O)Oc1ccc(Cl)cc1C(=O)Nc1cccc(C(F)(F)F)c1`, the AC50 is 12.6 µM (active).

For `CCCCNC(=O)CCn1c(=S)[nH]c2cc3c(cc2c1=O)OCO3`, the AC50 was 3.98 µM (active).

On to `CC12CCC(C(=O)Nc3ncc([N+](=O)[O-])s3)(OC1=O)C2(C)C` (stereo not drawn), for which the concentration at half-maximal activity (AC50) was 15.8 µM (active).

On to `CCNC(=O)c1ccc(-n2nc(C)cc2-c2ccccc2)cc1`, for which the AC50 entry is “inactive”.

As for `NC1(C(=O)O)C[C@@H](C(=O)O)[C@H](C(=O)O)C1`, the AC50 result was “inactive”.

`CCc1cc(C(c2ccccc2OC)N2CCOCC2)c(NC(=O)c2ccccc2)s1` (stereo not drawn): the AC50 is 4.47 µM (active).

In the case of `COc1ccc(S(=O)(=O)N2CCc3ccccc3C2)cc1OC`, the half-maximal activity concentration (AC50) was 15.8 µM (active).

As to `Cc1cccc(C(=O)NNC(=O)C(=O)NC(C)(C)C)c1`, the AC50 result is “inactive”.

Turning to `O=C(Nc1nnc(-c2ccc(Cl)cc2)o1)Nc1ccccc1Cl`, the activity, negative = inhibition is -3.31% [at 2.29 µM].

Take `COc1ccccc1-c1cncnc1NCCNC(C)=O`: the AC50 is 2 µM (active).

On to `COC(=O)COc1ccc2c(-c3cccc([N+](=O)[O-])c3)cc(=O)oc2c1`, for which the AC50 result was “inactive”.

Turning to `COc1ccccc1CNc1ncnc2ccc(-c3ccc(C(=O)N(C)C)cc3)cc12`, the AC50 was 10 µM (active).

With `O=S(=O)(c1cnccc1N1CCN(CCO)CC1)N1CCCC1`, the AC50 was 3.98 µM (active).

`CCc1nnc(NC(=O)CSc2ncnc3c2cnn3-c2ccc(OC)cc2)s1`: the AC50 entry is “inactive”.

As for `CCOC(=O)N/N=C/c1ccccc1F`, the AC50 result was “inactive”.

For the molecule `CCC(=S)/C=C1\Sc2ccc3ccccc3c2N1CCCS(=O)(=O)O`, the AC50 result was “inactive”.

For `O=C(CNC(=O)c1ccccn1)N/N=C/c1ccccc1`, the activity, negative = inhibition was -5.67% [at 2.29 µM].

On to `O=C(N/N=C/c1c[nH]c2ccccc12)c1cc(-c2ccc(-c3ccccc3)cc2)n[nH]1`, for which the activity, negative = inhibition is -5.85% [at 2.29 µM].

For the molecule `CN(C)c1ccc(-c2cncnc2NCc2cccnc2)cc1`, the half-maximal activity concentration (AC50) was 0.631 µM (active).

Turning to `CCN(C1CCCCC1)S(=O)(=O)c1ccc(S(=O)(=O)NCc2ccncc2)cc1`, the AC50 is 7.08 µM (active).

Consider `O=C(Nc1ncc(Cc2ccccc2)s1)C1COc2ccccc2O1` (stereo not drawn), for which the AC50 entry is “inactive”.

Consider `COc1cc(CNCCc2c[nH]c3ccccc23)ccc1OCc1ccccc1F`, for which the AC50 was 7.08 µM (active).

For `CCCc1ncc(C[n+]2ccccc2C)c(N)n1`, the AC50 entry is “inactive”.

In the case of `c1csc(CNCCCN2CCOCC2)c1`, the AC50 result is “inactive”.

On to `CSc1ccc2nnc(-c3cccc(F)c3)n2n1`, for which the AC50 entry is “inactive”.
